PubChem BioAssay AID504834 (National Center for Advancing Translational Sciences (NCATS), 2011)
About 22,000 (6.9%) of roughly 320,000 compounds were called active. Another 27% or so got no clear call; they are omitted. Calls come from the whole dose curve; as a rule, active = well fitted inhibition curve with a large enough effect; inconclusive = small, poorly fitted or top-dose-only effect, or another doubt; inactive = no such curve, though single readings can be large or run the other way. Shown is part of a subset that was picked to be rich in actives. Where a call stands in place of a potency, no number is given.

Experiment: Primary qHTS for delayed death inhibitors of the malarial parasite plastid, 96 hour incubation
Details: P. falciparum luciferase reporter growth; series mostly up to 28.7 µM
From the text: The goal of this screen is to discover new antimalarial compounds that act by inhibiting the development of the apicoplast in the malarial parasite Plasmodium falciparum. The biochemical processes that make this organelle essential for erythrocytic stage parasites are not well understood. However, antibiotics such as azithromycin and tetracycline, which target the apicoplast translational machinery, have a potent antimalarial effect.
We have developed a cell-based assay that measures parasite growth based on the expression of an integrated copy of a firefly luciferase reporter. To detect small molecules that cause this "delayed death" phenotype, erythrocytes infected with the luciferase-expressing parasites were incubated with compounds for either one or two generations, corresponding to 48 and 96 hours, respectively. Compounds that inhibit parasite growth in the second generation, but not the first, should be enriched in antimalarials that target the apicoplast. Growth inhibition is detected by a decrease in luciferase activity.
Assay Provider: David Fidock and Eric Ekland, Columbia University
Keywords: NIH Roadmap, MLPCN, MLI, MLSMR, qHTS, NCGC, qHTS, malaria, luciferase, viability
Four microliters of infected erythrocytes (2% hematocrit, 0.05% parasitemia final concentration) in culture medium were dispensed and the plates incubated for 96 hours at 37 C in 5% CO2. Two microliters of luciferase detection reagent was added and luminescence was detected by a ViewLux (PerkinElmer) reader.
Potency is the fitted concentration of half-maximal effect.

Row | Compound | Potency
1 | NS(=O)(=O)c1ccc(CNC(=O)c2cccc(Oc3ccccc3)c2)cc1 | inactive
2 | COc1ccc(-n2nc(C(=O)Nc3cc(OC)c(OC)c(OC)c3)c3ccccc3c2=O)c(OC)c1 | 8.28 µM (active)
3 | Cc1cccc(NC(=O)Cn2c(=O)n(Cc3ccccc3)c(=O)c3c(C)c(C)sc32)c1 | 14.7 µM (active)
4 | CN(C)S(=O)(=O)c1cccc(-c2nn(-c3ccccc3)cc2/C=C2\SC(=S)N(CC(=O)O)C2=O)c1 | inactive
5 | Cc1csc(NC(=O)C2=COCCO2)n1 | inactive
6 | O=C(O)CN1CCN(C(c2ccccc2)c2ccccc2)CC1 | inactive
7 | Cc1cc(NC(=O)CSC2=NS(=O)(=O)c3cc(Cl)ccc3N2)no1 | inactive
8 | CCOC(=O)Cn1c(O)c(N=NC(=O)CNC(=O)Cc2ccccc2)c2ccccc21 | inactive
9 | O=C(Nc1ncccc1O)c1ccc(S(=O)(=O)N2CCCC2)cc1 | 2.08 µM (active)
10 | CCCCOP(=O)(c1ccc(N(C)C)cc1)C(O)c1cc(OC)ccc1OC (centres undefined) | inactive
11 | COc1ccccc1C(=O)OCC(=O)NCCNC(=O)COC(=O)c1ccccc1OC | inactive
12 | O=c1[nH]c2ccc(S(=O)(=O)N3CCCC3)cc2[nH]1 | inactive
13 | COc1ccc(CN(C)C(=O)Cc2c[nH]c3ccccc23)c(OC)c1OC | inactive
14 | CC(=O)Nc1ccc(NC(=O)CSc2nnc(C3CC3)n2-c2ccccc2)cc1 | inactive
15 | CCOc1ccc(S(=O)(=O)N2CCC(c3ccccc3)CC2)cc1C(=O)O | inactive
16 | CCOc1ccc(CN(CCCl)CCCl)cc1C(=O)OC | inactive
17 | O=C(NCCc1c[nH]c2ccc(Cl)cc12)c1ccc([N+](=O)[O-])cc1 | inactive
18 | CCCCNC(=O)CCn1c(=O)c2ccccc2n(Cc2cc(C)ccc2C)c1=O | inactive
19 | O=C(COc1ccccc1)N1CCN=C1SCc1cccc(F)c1 | inactive
20 | CC(OC(=O)CN1C(=O)c2ccccc2C1=O)C(=O)c1ccccc1 (centres undefined) | inactive
21 | COc1ccc(CNC(=O)C(=O)NCC2OCCN2C(=O)c2ccc(OC)cc2)cc1 (centres undefined) | inactive
22 | CC(NC(=O)CCCC1CCCCC1)c1ccc(S(N)(=O)=O)cc1 (centres undefined) | inactive
23 | O=C(CCC(=O)c1cccs1)NC1CCCCCC1 | inactive
24 | COc1ccc(CN2C3CCCC2CC(NC(=O)c2cccc(F)c2)C3)cc1 (centres undefined) | inactive
25 | Cc1ccc(NC(=O)CCNS(=O)(=O)c2ccc3c(c2)oc(=O)n3C)cc1C | inactive
26 | Cc1ccc(-c2cc(=O)c3ccc(F)cc3[nH]2)cc1 | 2.94 µM (active)

Row | Compound | Potency
27 | CC(C)(C)c1cc[n+](-c2[nH]c(=O)sc2/C=N/N=C(\[O-])c2ccccc2)cc1 | inactive
28 | O=C(CN1CCOCC1)N/N=C/c1ccc(-c2ccc(Br)cc2)o1 | inactive
29 | O=C(COC(=O)CCCN1C(=O)c2cccc3cccc(c23)C1=O)NC1CCS(=O)(=O)C1 (centres undefined) | inactive
30 | Cc1ccnc(NC(=O)CCC(=O)N(CC(=O)NCCc2ccccc2)Cc2cccs2)c1 | inactive
31 | COc1cc(C(C)=O)ccc1OC(=O)CN1C(=O)c2ccccc2C1=O | inactive
32 | Cc1ccccc1NC(=O)C(C)OC(=O)CCC(=O)N(CC(C)C)c1c(N)n(CC(C)C)c(=O)[nH]c1=O (centres undefined) | inactive
33 | CC1CCN(C(=O)Cn2cc(C(=O)c3ccco3)c3ccccc32)CC1 | 10.4 µM (active)
34 | COc1ccc(-n2nc3c(N4CCC(C(=O)NCc5ccccc5)CC4)nnc(C)c3c2C)cc1 | 13.1 µM (active)
35 | Cc1ccc(S(=O)(=O)N(C)C)cc1NC(=O)C1Cc2ccccc2CN1C(=O)c1ccco1 (centres undefined) | inactive
36 | CC1CCCN(CC(O)COCc2ccccc2)C1 (centres undefined) | inactive
37 | COc1ccccc1CN1CCN(C(c2ccccc2)c2ccccc2)CC1 | 8.28 µM (active)
38 | COCCCn1c(SCC(=O)NC2CCCC2)nnc1-c1ccccc1 | inactive
39 | COc1ccccc1C(=O)Nc1ccc(OCC(=O)N2CCCCC2)cc1 | inactive
40 | COc1cc(C(=O)NN(CCC#N)C2=NS(=O)(=O)c3ccccc32)cc(OC)c1OC | inactive
41 | O=C(COC(=O)Cc1ccccc1F)NNC(=O)c1ccc(Cl)cc1 | inactive
42 | O=C(NC1CCCC1)C(c1ccco1)N(C(=O)c1csnn1)c1ccccc1 (centres undefined) | inactive
43 | COc1ccc(Nc2ncnc3sc(C)cc23)cc1 | inactive
44 | CC1CN(c2nc(-c3ccccc3)nnc2-c2ccccc2)CC(C)O1 (centres undefined) | 0.828 µM (active)
45 | O=C(CCCCCn1c(=S)[nH]c2ccsc2c1=O)NC1CCCCC1 | 13.1 µM (active)
46 | FCOC(C(F)(F)F)C(F)(F)F | inactive
47 | O=C1CSC(=S)N1c1ccc(Cl)c(Cl)c1 | inactive
48 | CCN(Cc1ccccc1)C(=O)CCS(=O)(=O)c1ccc2c(c1)oc(=O)n2C | inactive
49 | OCC[C@H]1C[C@@H](O)[C@H](O)[C@]2(OCCCc3ccccc32)O1 | inactive
50 | O=C(O)c1cc(S(=O)(=O)NC2CCCc3ccccc32)ccc1O (centres undefined) | inactive
51 | O=C(CSc1nnnn1C1CCCC1)N1CCCCC1 | 0.586 µM (active)
52 | CCN1CCN(CC(=O)Nc2sc3c(c2C#N)CCC3)CC1 | inactive

Row | Compound | Potency
53 | COC(=O)c1cc(CNC(=O)CC(C)c2ccccc2)ccc1OC (centres undefined) | inactive
54 | COc1ccccc1CN1CCN(Cc2cc(OC)c(OC)cc2OC)CC1 | inactive
55 | CCOC(=O)c1c(CNCc2ccccc2F)c2sc(C)cc2n1C | inactive
56 | CCOc1ccc(CCNC(=O)COC(=O)C2CCN(c3ccc(C(F)(F)F)cn3)CC2)cc1OCC | inactive
57 | O=C(OCC(=O)N1CCN(C(=O)c2ccco2)CC1)c1cccc(O)c1 | inactive
58 | O=C(O)C1CCC(CNS(=O)(=O)c2ccc(Br)cc2)CC1 (centres undefined) | inactive
59 | COCCn1c(SCC(=O)Nc2cc(Cl)ccc2OC)nc2c(c1=O)SC(C)C2 (centres undefined) | 3.7 µM (active)
60 | Cn1cccc1C(=O)N1CCc2ccccc2C1 | inactive
61 | COc1ccc(C(=O)NCc2nnc(SCCOc3ccccc3)n2C)cc1 | inactive
62 | Cc1nn(C)c(C)c1C(C)NC(=O)c1ccc(OC2CCN(Cc3ccccn3)CC2)cc1 (centres undefined) | inactive
63 | C=CCCN(Cc1ccccc1)S(=O)(=O)c1ccccc1Br | inactive
64 | COc1ccccc1NC(=O)C1=C(C)NC(=O)NC1c1ccc(C)s1 (centres undefined) | 6.57 µM (active)
65 | Cc1noc(C)c1COc1ccccc1C(=O)N(C)CC(=O)Nc1cccc(F)c1 | inactive
66 | Cc1ccc2c(c1)C1CN(C)CCC1N2C(=O)Cn1nnc(-c2ccccc2F)n1 (centres undefined) | inactive
67 | COCCn1c(SCc2nc3cc(OC)c(OC)cc3c(=O)[nH]2)nnc1-c1ccncc1 | inactive
68 | CCn1nc(C(=O)Nc2ccc(N3CCOCC3)cc2)c2ccccc2c1=O | inactive
69 | CCc1ccc(OCC(O)CN2CCN(CCO)CC2)cc1 (centres undefined) | inactive
70 | Cc1cc(O)ccc1-c1cnc2ccccc2n1 | 2.62 µM (active)
71 | CCn1c(SCC(=O)Nc2ccc3c(c2)OCCO3)nc2c(c1=O)SC(C)C2 (centres undefined) | inactive
72 | CN(C(=O)CSc1nnc(C2CC2)n1C)C1CCCc2ccccc21 (centres undefined) | inactive
73 | CCCCn1c(N)c(N(CC)C(=O)c2ccc(N(C)S(=O)(=O)c3ccc(C)cc3)cc2)c(=O)[nH]c1=O | inactive
74 | CCn1nnnc1SCC(=O)Nc1ccc(N(C)C)cc1 | inactive
75 | Cc1cccc2c1cnn2C(=O)CCC(=O)NC1CCCCC1 | 13.1 µM (active)
76 | CCOC(=O)CN1C(=O)C(=O)c2cc(C)ccc21 | inactive
77 | CN1CCN(Cc2nc3cc(NC(=O)COc4ccc([N+](=O)[O-])cc4)ccc3n2C)CC1 | inactive
78 | COc1cccc(NC(=O)CCNS(=O)(=O)c2ccc3c(c2)oc(=O)n3C)c1 | 7.38 µM (active)

Row | Compound | Potency
79 | COC(=O)c1ccc(COc2cc([N+](=O)[O-])cc3cccnc23)cc1 | inactive
80 | COc1cccc(C(=O)NCCSc2ccc(Br)cc2)c1 | inactive
81 | COc1cccc(/C=C2\C=C(c3ccc(C)cc3)OC2=O)c1OC(C)=O | inactive
82 | CCCCCCC(O)(CCN1CCCCC1)c1ccccc1 (centres undefined) | inactive
83 | CCOC(=O)c1sc(NC(=O)CSc2ncccn2)c(C#N)c1C | inactive
84 | Cc1ccc(N2CC(C(=O)Nc3cc(Cl)ccc3-n3cncn3)CC2=O)cc1 (centres undefined) | inactive
85 | COc1ccc2c(c1)OC(O)(C(F)(F)C(F)F)CC2=O (centres undefined) | 0.828 µM (active)
86 | COc1cc(CCC(=O)N2CCN(c3ccccc3Cl)CC2)cc(OC)c1OC | inactive
87 | CC(=O)N1CCN(C(=O)C2(NC(=O)Nc3ccc(C)cc3)CCCCC2)CC1 | inactive
88 | O=C(NCc1cc(F)cc(C(F)(F)F)c1)C1CCC(=O)N(C2CCCC2)C1 (centres undefined) | inactive
89 | COc1ccc(-c2nc3c(s2)CCc2onc(-c4ccc(OC)cc4)c2-3)cc1 | inactive
90 | CC(C(=O)c1ccc(-c2ccccc2)cc1)[n+]1cccc(Br)c1 (centres undefined) | 2.33 µM (active)
91 | C=CCn1c(COc2ccccc2C)nnc1SCC(=O)O | inactive
92 | Cc1ccc2c(c1)C1CN(C)CCC1N2C(=S)Nc1ccc(Cl)cc1Cl (centres undefined) | inactive
93 | CCCNC(=O)c1c(N)n(-c2ccc(S(N)(=O)=O)cc2)c2nc3ccccc3nc12 | inactive
94 | O=C(CN(Cc1ccccc1)C(=O)CCC(=O)Nc1ccccn1)NCCc1ccccc1 | 13.1 µM (active)
95 | C=CCn1c(N)c(C(=O)OCC(C)C)c2nc3ccccc3nc21 | inactive
96 | O=C(/C=C/c1cccs1)c1cc(Cl)ccc1OC(=O)N1CCOCC1 | 8.28 µM (active)
97 | CCOCCCNC(=S)N1CCC(NC(=O)C2CCCCC2)CC1 | inactive
98 | O=C(NC(=O)c1ccccc1)Nc1ccccc1O | inactive
99 | CC(=O)Nc1ccc(NC(=O)C2CCCN(S(=O)(=O)c3ccc(Cl)cc3)C2)cc1 (centres undefined) | inactive
100 | CC1CCCC(C)N1C(=O)CSc1nnnn1C1CCCC1 (centres undefined) | inactive
101 | Nc1nc(SCC(=O)Nc2cc(C(F)(F)F)ccc2Cl)[nH]c(=O)c1NC(=O)c1ccco1 | inactive
102 | COCCn1c(SC(C)C(=O)NC2CC2)nnc1-c1cccc(C)c1 (centres undefined) | inactive
103 | Cc1ccc(S(=O)(=O)N2CCCCC2)cc1C(=O)N1CCN(CCO)CC1 | inactive
104 | O=S(=O)(c1cccc(-c2nnc(SC(F)F)n2-c2ccccc2)c1)N1CCCCC1 | 7.38 µM (active)
